Assay outcomes (PubChem BioAssay)
ALDH1A1 inh = qHTS Assay for Inhibitors of Aldehyde Dehydrogenase 1 (ALDH1A1); 7.3% of 220,000 active; Potency, µM (highest dose often 75.3 µM), without a hit: top-dose activity, negative = inhibition, most hits filed as inhibitors; Purified ALDH1A1, NADH fluorescence, propionaldehyde substrate; Aldehyde dehydrogenase 1A1 (Homo sapiens), P00352; active means well fitted inhibition curve with a large enough effect, not every such curve was filed as active; inconclusive means small, poorly fitted or top-dose-only effect, or another doubt; inactive means no such curve, though single readings can be large or run the other way;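 further: potency means the concentration at half of the fitted maximal effect; plate controls were no enzyme wells and a reference inhibitor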
Target sequence (P00352 whole entry, looked up): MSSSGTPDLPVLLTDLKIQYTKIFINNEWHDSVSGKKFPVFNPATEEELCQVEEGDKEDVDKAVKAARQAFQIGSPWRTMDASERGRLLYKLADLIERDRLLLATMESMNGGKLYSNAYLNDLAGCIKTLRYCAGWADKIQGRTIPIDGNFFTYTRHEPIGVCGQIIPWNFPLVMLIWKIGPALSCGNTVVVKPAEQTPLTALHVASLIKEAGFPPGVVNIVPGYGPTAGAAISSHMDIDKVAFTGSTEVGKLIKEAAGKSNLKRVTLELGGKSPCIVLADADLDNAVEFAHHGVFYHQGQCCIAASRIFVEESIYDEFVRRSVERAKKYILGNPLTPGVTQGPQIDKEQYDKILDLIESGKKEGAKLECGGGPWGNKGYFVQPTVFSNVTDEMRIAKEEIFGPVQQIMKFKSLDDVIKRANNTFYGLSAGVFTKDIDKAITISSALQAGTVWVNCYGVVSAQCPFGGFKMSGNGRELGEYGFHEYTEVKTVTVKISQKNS
Sfp inh = qHTS Assay for Inhibitors of Bacillus subtilis Sfp phosphopantetheinyl transferase (PPTase) | Biochemical Sfp PPTase activity, qHTS | AID 1490, 2009 | Potency, µM, for the others: largest response in the series, negative = inhibition, usual class: inhibitors | 4'-phosphopantetheinyl transferase ffp (Bacillus subtilis), Q9F4F7 | 3.5% of 310,000 active;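 further: the enzyme is Sfp with the accession as filed and its product quenches rhodamine fluorescence; potency means the concentration at half of the fitted maximal effect; 0% = enzyme reaction without inhibitor and -100% = no enzyme wells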
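Fluorescence-quenching assay with 15 nM Sfp, 5 uM rhodamine-CoA and 12.5 uM BHQ-2-labelled ybbR peptide in pH 7.6 Hepes/MgCl2 buffer. Enzyme was pre-incubated with compound for 15 min at room temperature. Rate was taken from the 30-min fluorescence change (525/598 nm).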
G9a inh = qHTS Assay for Inhibitors of Histone Lysine Methyltransferase G9a. G9a H3K9 monomethylation, AlphaScreen, 2 h. Potency, µM (top dose mostly 102 µM), inactives show at the highest dose activity, negative = inhibition, usual class: inhibitors. 8.8% of 350,000 active. Histone-lysine N-methyltransferase EHMT2 (Homo sapiens), Q96KQ7. AID 504332, 2011; further: potency means the concentration at half of the fitted maximal effect; on the % scale 0 is the no-effect control and ±100 the full control effect; nearly all actives have a fitted effect of over 75% in size
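Step 1: enzyme (final 20 nM) with compound, 15 min RT. Step 2: substrate peptide 500 nM and SAM 20 uM, 2 h RT. Step 3: anti-H3K9me1 antibody and AlphaScreen beads, 10 min, then plate read.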
Lamin A splicing = qHTS Assay for Modulators of Lamin A Splicing; HeLa LMNA splicing GFP/RFP minigene ratio, 48 h; Potency, µM (top dose mostly 46.1 µM), inactives show top-dose ratio change, negative = inhibition, actives largely listed as inhibitors; 0.01% of 200,000 active; AID 1487, 2009; active means well fitted inhibition curve with a large enough effect in the signal ratio, with a control signal flat, not every such curve was filed as active; inconclusive means small, poorly fitted or top-dose-only effect, or effect the other way, or a change in a side signal; the % refers to the signal ratio; further: potency means the concentration at half of the fitted maximal effect; on the % scale 0 is the no-effect control and ±100 the full control effect
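S3 HeLa stable clones carrying a lamin A-EGFP splicing minigene plus DsRed2 were seeded at 600 cells/well in Opti-MEM with 2% FBS, pin-dosed and incubated 48 h at 37°C. Acumen cytometry (488 nm) gave the GFP/RFP total-intensity ratio.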
miR-21 reporter = qHTS Assay for Modulators of miRNAs and/orActivators of miR-21 | HeLa miR-21 FLuc reporter, luciferase, 48 h | Potency, µM (titrated, usually from 38.3 µM), without a hit: at the highest dose activity change, positive = activation, most hits filed as activators | 340,000 tested, under 10 active;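 further: % of control where 0% means no effect; miR-21 action dims this reporter so a rising signal means less miR-21 action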
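Luminescence from a firefly luciferase reporter carrying a miR-21 binding site downstream, stably expressed under a CMV promoter in HeLa cells that make miR-21 endogenously, reports miRNA modulation after 48 h compound exposure up to approximately 40uM final.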
JMJD2E inh = qHTS Assay for Inhibitors of Human Jumonji Domain Containing 2E (JMJD2E); Potency, µM (highest dose often 57.1 µM), inactives show top-dose activity change, negative = inhibition, actives largely listed as inhibitors; JMJD2E catalytic domain, FDH-coupled NADH fluorescence (FDH is formaldehyde dehydrogenase); Lysine-specific demethylase 4E (Homo sapiens), B2RXH2; AID 2147, 2009; 1.6% of 230,000 active; active means well fitted inhibition curve with a large enough effect, not every such curve was filed as active; inconclusive means small, poorly fitted or top-dose-only effect, or another doubt; inactive means no such curve, though single readings can be large or run the other way;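 further: potency means the concentration at half of the fitted maximal effect; 0% = wells with enzyme and -100% = buffer wells without enzyme; nearly all actives have a fitted effect of over 50% in size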
Target sequence (B2RXH2 1-337 limits assumed): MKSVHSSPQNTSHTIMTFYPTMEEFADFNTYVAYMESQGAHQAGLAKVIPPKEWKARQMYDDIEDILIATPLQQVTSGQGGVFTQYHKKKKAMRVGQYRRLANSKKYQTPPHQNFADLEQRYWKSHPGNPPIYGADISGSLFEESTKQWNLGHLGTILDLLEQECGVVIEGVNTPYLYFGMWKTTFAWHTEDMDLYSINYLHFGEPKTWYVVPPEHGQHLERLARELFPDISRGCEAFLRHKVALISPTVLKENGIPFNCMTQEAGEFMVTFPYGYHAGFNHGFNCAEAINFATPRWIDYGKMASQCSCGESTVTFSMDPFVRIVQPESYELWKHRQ
Starred values were filed as active, the others as inactive; ? = inconclusive; · = not tested or not shown; ! = a repeat was not active; [ ] = another dose, or the depositor's remark. A selection: hits, their analogues and other compounds. The true share with any hit is near 13%. Unless noted, the call rests on the fitted dose curve; in most records, active means well fitted curve in the direction sought with a large enough effect; inconclusive means small, poorly fitted or top-dose-only effect, or another doubt; inactive means no such curve, though single readings can be large; an effect the other way counts as inactive or inconclusive.

SMILES	ALDH1A1 inh	Sfp inh	G9a inh	Lamin A splicing	miR-21 reporter	JMJD2E inh
CCc1cc2cc(C)ccc2nc1SCC(=O)N1CCN(C(=O)c2ccco2)CC1	?	-19.2%	?	?	-0.5%	0.4%
CCCCn1c(-c2csc3ccccc23)n[nH]c1=S	?	3.1%	1.41µM*	0.1%	-0.2%	-15.4%
CC1CCC(=O)N(CCC#N)CC1 (stereo not drawn)	·	0.4%	50.1µM*	·	-0.4%	·
CC(=O)C1=C(O)C(=O)N(c2ccc(Br)cc2)C1c1cccc(F)c1 (stereo not drawn)	·	12.8%	44.7µM*	·	-2.3%	·
CC(=O)c1cnc(-c2ccccn2)s1	?	-27.9%	31.6µM*	5.7%[9.22 µM]	-21.4%	-7.9%
O=[N+]([O-])c1cnc(Sc2ccncn2)s1	3.16µM*	?	10µM*	·	?	-13.2%
CC1CCC/C(=N/Nc2nc3ccccc3s2)C1 (stereo not drawn)	?	?	-7.4%	·	-41.0%	-25.4%
COCc1ccc(C(=O)N2CCCC(Nc3ccc(C(C)C)cc3)C2)o1 (stereo not drawn)	·	7.0%	44.7µM*	·	7.4%	·
Cc1ccc(NC(=O)CCSc2nnnn2-c2ccc3c(c2)OCO3)cc1C	12.6µM*	13.6%	?	-7.1%	-1.4%	2.2%
CCNC(=S)N1CCN(c2nc(-c3cccc(OC)c3)cs2)CC1	·	2.0%	79.4µM*	·	16.8%	·
Cc1nc(NCCNC(=O)c2ccco2)c2c(C)c(C)sc2n1	14.1µM*	-5.8%	6.8%[12.7 µM]	-18.5%	-2.6%	?
CC(=O)Oc1cccc(N2C(=O)c3cccc4c([N+](=O)[O-])ccc(c34)C2=O)c1	·	-0.2%	39.8µM*	·	1.4%	·
CC(=O)Cn1nnc2sc3c(c2c1=O)CCC(C(C)(C)C)C3 (stereo not drawn)	10.2%	-25.3%	-5.3%	?	-43.3%	7.2%
CC1(C)Cc2c(C#N)c(N)n(-c3ccccc3)c(=S)c2CO1	·	12.4%	·	·	-9.1%	?
COc1c(C)cccc1C(=O)NCc1ccc2c(c1)OCO2	·	-1.1%	14.9%	·	-13.5%	·
Nc1ccc(S(=O)(=O)c2ccccc2)nc1	·	?	22.2%[2.33 µM]	·	-1.3%	·
CCOC(=O)c1cc(S(=O)(=O)NCc2cccc(Cl)c2)[nH]n1	·	·	3.55µM*	17.0%[46 µM]	0.3%	·
Cc1ccc(CCNC(=O)CN2CCN(Cc3ccc(Cl)cc3)C2=O)cc1	·	·	17.4%[59 µM]	·	7.4%	·
COc1ccc(-n2nc(C(=O)NCC(=O)N3CCN(c4ccccn4)CC3)c3ccccc3c2=O)cc1	28.2µM*	4.2%	7.9%[59 µM]	-19.0%	-14.6%	?
N/C(=N\OC(=O)COc1ccc2ccccc2c1Br)c1ccccn1	-10.3%	56.2µM*	9.0%	·	-64.8%	-3.4%
Clc1cc(NCc2cccs2)ccc1N1CCOCC1	?	-5.9%	11.2µM*	-4.4%	-48.7%	-13.6%
Cc1cccc(C)c1OCC(=O)Nc1cc(Cl)ccc1-n1cncn1	·	·	4.2%[59 µM]	·	·	·
COc1ccc(C2CC(O)(c3ccccc3)Oc3cc(OC)ccc32)cc1 (stereo not drawn)	·	?	?	·	20.1%	?
Cc1ccc(/C=N/Nc2nc(C)cc(C)n2)cc1	·	79.4µM*	?	·	-11.5%	-0.9%
Cc1ccc(N=Cc2ccc(O)cc2O)cc1F	-1.2%	-28.5%	10µM*	1.2%	-8.1%	-4.5%
SMILES	ALDH1A1 inh	Sfp inh	G9a inh	Lamin A splicing	miR-21 reporter	JMJD2E inh
Cc1ccc(-c2nn(-c3cccc(F)c3)cc2CN2CCN(c3ccccn3)CC2)o1	?	39.8µM*	?	-22.8%[46 µM]	16.3%	?
COc1ccc(N2CCN(C(=O)Cn3cnc4nc5c(cc4c3=O)CCCC5)CC2)cc1	·	·	-36.5%[59 µM]	16.5%[46 µM]	0.0%	·
CN(CC(=O)Nc1ccccc1Cl)C(=O)COC(=O)c1nc(Cl)c(Cl)c(Cl)c1Cl	·	3.2%	-48.7%	·	?	·
CCCN(CCC)C(=O)CSc1nc2ccccc2c(=O)n1CC1COc2ccccc2O1 (stereo not drawn)	11.2µM*	7.0%	95.7%[59 µM]	7.3%	-2.7%	-3.5%
CCN(C(=O)Cn1ncc2c(=O)oc3ccc(C)cc3c21)c1cc(OC)ccc1OC	·	·	?	·	-1.2%	·
Clc1ccc2c(c1)C(N1CCNCC1)Cc1ccccc1S2 (stereo not drawn)	5.4%	-16.1%	?	-3.4%	?	-0.5%
Cc1ccc(/C=C2\SC(=S)N(c3cccnc3)C2=O)o1	·	50.1µM*	?	·	-0.1%	11.2µM*
COC(=O)c1cc(C)sc1NC(=O)CSc1ncccn1	·	?	10µM*	·	-3.4%	·
CC(C)c1ccc(/C=C2\C=C(c3ccc4ccccc4c3)OC2=O)cc1	8.2%[13.5 µM]	·	·	·	·	·
NC=O	10.8%	·	·	·	·	·
CCN(Cc1nc2ccccc2c(=O)[nH]1)C(=O)CN1C(=O)NC2(CCCCC2C)C1=O (stereo not drawn)	·	·	19.9%[59 µM]	·	·	·
CCOc1ccc(C2C(C(=O)C3CC3)N3C=C(C#N)C=CC3C2(C#N)C#N)cc1 (stereo not drawn)	?	?	25.1µM*	1.8%	-6.0%	?
COc1cc(/C=C2\SC(=S)N(CCC(=O)Nc3ccccn3)C2=O)cc(OC)c1OC	·	24.5%	7.94µM*	·	-0.3%	·
Cc1[nH]c(=O)[nH]c(=O)c1S(=O)(=O)N1CCCC(C(=O)NCCC2=CCCCC2)C1 (stereo not drawn)	?	22.7%	?	28.9%[46 µM]	0.7%	-0.2%
COc1ccc(NC(=O)CC2C(=O)N(c3ccc(F)cc3)C(=O)N2Cc2cccnc2)cc1 (stereo not drawn)	·	·	?	·	-5.7%	·
O=CN1CCN(C(C(=O)NC2CCCCC2)c2cc3c(cc2[N+](=O)[O-])OCO3)CC1 (stereo not drawn)	5.01µM*	?	1.6%	-3.6%[9.22 µM]	-9.5%	?
O=C(Nc1ccc(N2CCOCC2)c(S(=O)(=O)Nc2cc(Cl)ccc2Cl)c1)c1cccnc1	·	-0.3%	?	·	1.4%	-3.8%
